Among the test systems are SK-MEL-2 melanoma; EKVX NSCLC; SN12C renal; UO-31 renal; TK-10 renal; ACHN renal; CAKI-1 renal; A498 renal; CCRF-CEM leukemia; MOLT-4 leukemia; SR leukemia; RPMI-8226 leukemia; OVCAR-8 ovarian; OVCAR-5 ovarian; OVCAR-4 ovarian; SK-OV-3 ovarian; OVCAR-3 ovarian; HS 578T breast; NCI/ADR-RES ovarian; IGROV1 ovarian.
Test in all cases: NCI-60 one-dose screen, 48 h (100 = growth as untreated, 0 = no growth, -100 = all killed)
Settings in all cases: 10 µM unless noted

About 83,000 compounds went through this panel and 20% of them were active in at least one assay; those are over-represented in the sample as a whole.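 Percent growth is the endpoint: 0 to 100 indicates growth inhibition (40 means 60% inhibition), 0 means no net growth, and negative values indicate cell death.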 A number with no mark means an inactive call. Activity calls are given as the source filed them. Rule for the calls: active = growth percent below 10; inactive = the rest.

With `COc1ccc2nc(NC(=O)c3ccc(N(C)C)cc3)sc2c1`, the growth was 88.8% in the test on SK-MEL-2 melanoma; 63.4% in the test on EKVX NSCLC; 85.6% in the test with SN12C renal; 46.7% in the test on UO-31 renal; 115% in the test with TK-10 renal; 77.5% in the test on ACHN renal. For the same compound, the growth in the test with CAKI-1 renal was 79.6%; with A498 renal it was 95.6%; in the test on CCRF-CEM leukemia, 47.7%; in the test on MOLT-4 leukemia, 43.1%; with SR leukemia, 42.5%; with RPMI-8226 leukemia, 31.9%. Further, the growth with OVCAR-8 ovarian was 75.7%; with OVCAR-5 ovarian, 93%; in the test with OVCAR-4 ovarian, 75%; in the test with SK-OV-3 ovarian, 111%; in the test with OVCAR-3 ovarian, 94.5%; in the test with HS 578T breast it was 95.9%. In addition, the growth with NCI/ADR-RES ovarian was 52.9%.

With `Cc1ccc(C(C(=O)NC2CCCCC2)N(Cc2ccccc2Cl)C(=O)c2ccc(CN3CCOCC3)o2)o1` (stereo not given), the growth is 92.8% in the test on SK-MEL-2 melanoma; 89% in the test with EKVX NSCLC; 95% in the test with SN12C renal; 71.1% in the test on UO-31 renal; 101% with TK-10 renal; 104% with ACHN renal. In addition, the growth in the test with CAKI-1 renal is 72.4%; in the test with A498 renal it was 119%; in the test with CCRF-CEM leukemia, 86.8%; in the test on MOLT-4 leukemia it was 70.3%; in the test with SR leukemia it was 103%; with RPMI-8226 leukemia it was 80.4%. In addition, the growth in the test with OVCAR-8 ovarian was 104%; in the test with OVCAR-5 ovarian, 99.8%; in the test on OVCAR-4 ovarian, 96.8%; in the test on SK-OV-3 ovarian, 112%; with IGROV1 ovarian it was 92.5%; with OVCAR-3 ovarian it was 110%. In addition, the figures for the growth in the test with HS 578T breast and in the test on NCI/ADR-RES ovarian were 86% and 87.5%, respectively.

Regarding `O=C(c1cc2cc(OCCCN3CCC3)ccc2[nH]1)N1C[C@@H](CCl)c2c1cc(OCc1ccccc1)c1ccccc21`, the growth in the test on SK-MEL-2 melanoma is -93.4% (active); with EKVX NSCLC, -46% (active); in the test on SN12C renal, -40.1% (active); with UO-31 renal, -84.6% (active); in the test on TK-10 renal it was -3.9% (active); in the test with ACHN renal, -96.8% (active). In addition, the growth in the test with CAKI-1 renal was -84.6% (active); in the test on A498 renal, -25.3% (active); in the test on CCRF-CEM leukemia, -18.2% (active); in the test on MOLT-4 leukemia, -15.4% (active); in the test on SR leukemia, -9.25% (active); in the test on RPMI-8226 leukemia, -37.1% (active). In addition, the growth in the test on OVCAR-8 ovarian was -37.6% (active); with OVCAR-5 ovarian, -76.9% (active); with OVCAR-4 ovarian, -57.7% (active); with SK-OV-3 ovarian, -9.06% (active); with OVCAR-3 ovarian it was -29.5% (active); with HS 578T breast, -8.06% (active). Further, the growth in the test with NCI/ADR-RES ovarian is -34.9% (active).

As for `S=C(Nc1ccccc1)Nc1ccc(OCc2nc3ccc(Cl)cc3[nH]2)cc1`, the growth in the test with SK-MEL-2 melanoma was 91.4%; with EKVX NSCLC, 67.2%; in the test with SN12C renal, 78.8%; in the test with UO-31 renal, 70.3%; with TK-10 renal, 114%; in the test with ACHN renal, 81.8%. Besides, the growth was 84.1% in the test on CAKI-1 renal; 110% in the test with A498 renal; 54.2% in the test with CCRF-CEM leukemia; 52.3% in the test with MOLT-4 leukemia; 25.9% in the test with SR leukemia; 66.7% with RPMI-8226 leukemia. Further, the growth is 87.7% in the test with OVCAR-8 ovarian; 109% in the test on OVCAR-5 ovarian; 78.3% in the test with OVCAR-4 ovarian; 97.1% with SK-OV-3 ovarian; 87.9% in the test on IGROV1 ovarian; 92% in the test on HS 578T breast. In addition, in the test with NCI/ADR-RES ovarian, the growth is 83.7%.

As to `COc1c2c(c(Br)c3c1C(CCc1ccccc1)N(C)CC3)OCO2` (stereo not given), the growth is 68.6% in the test with SK-MEL-2 melanoma; 36.3% in the test with EKVX NSCLC; 35% in the test with SN12C renal; 35.9% with UO-31 renal; 70.9% in the test on TK-10 renal; 30.3% in the test on ACHN renal. Also, the growth with CAKI-1 renal is 36%; in the test with A498 renal it was 82%; with CCRF-CEM leukemia, 30.1%; in the test on MOLT-4 leukemia, 25.3%; with SR leukemia, 31%; with RPMI-8226 leukemia, 16.7%. In addition, the growth is 48.4% with OVCAR-8 ovarian; 29.9% with OVCAR-5 ovarian; 59.9% in the test with OVCAR-4 ovarian; 76.8% in the test with SK-OV-3 ovarian; 55.5% in the test on OVCAR-3 ovarian; 61.4% with HS 578T breast. For the same compound, the growth in the test with NCI/ADR-RES ovarian is 40%.

With `CC(C)C[C@H](NC(=O)[C@@H]1CCCCCCCCCCC(=O)N[C@@H](CC(=O)N2CCC[C@@H]2C2CCCC2)C(=O)N1)B(O)O`, the growth in the test with SK-MEL-2 melanoma was -70.6% (active); with EKVX NSCLC it was -39.2% (active); with SN12C renal, -88.9% (active); in the test on UO-31 renal, -66.8% (active); in the test on TK-10 renal, 0.691% (active); in the test on ACHN renal, 3.27% (active). The growth with CAKI-1 renal is 7.24% (active); with A498 renal, -87.2% (active); with CCRF-CEM leukemia, 44%; with MOLT-4 leukemia, -19.9% (active); in the test on SR leukemia, -14.3% (active); with RPMI-8226 leukemia, 22%. The growth in the test with OVCAR-8 ovarian was -17.4% (active); in the test with OVCAR-5 ovarian, -36.8% (active); with OVCAR-4 ovarian, -13% (active); in the test on SK-OV-3 ovarian, -7.33% (active); in the test on IGROV1 ovarian, -58.2% (active); in the test with OVCAR-3 ovarian, -46.5% (active). Besides, the growth in the test on HS 578T breast is 3.6% (active); in the test with NCI/ADR-RES ovarian, 1.84% (active).

Take `COc1ccc(NC(=O)Cn2c(/C=C/c3ccc([N+](=O)[O-])cc3)nc3ccccc3c2=O)cc1`: the growth in the test on SK-MEL-2 melanoma was 78.9%; in the test with EKVX NSCLC, 74.4%; in the test on SN12C renal, 62.3%; in the test on UO-31 renal it was 22.9%; in the test with TK-10 renal, 25.5%; with ACHN renal it was 51.9%. The growth in the test on CAKI-1 renal is 63.2%; in the test on A498 renal, 85.8%; with CCRF-CEM leukemia it was 103%; in the test with MOLT-4 leukemia, 114%; with SR leukemia, 88.9%; in the test on RPMI-8226 leukemia, 90.6%. Moreover, the growth is 45.8% in the test with OVCAR-8 ovarian; 76.4% in the test on OVCAR-5 ovarian; 33.6% with SK-OV-3 ovarian; 59.6% in the test on IGROV1 ovarian; 60.2% with OVCAR-3 ovarian; 29.9% in the test on HS 578T breast. In the test with NCI/ADR-RES ovarian, the growth is 39%.

The values are drawn from PubChem BioAssay (NCI).
